# Records with an inconclusive call do not appear. Active and inactive are the calls of the source. Rule for the calls: active = hit-call score of the fitted dose curve at least 0.9, where 1 is the maximum; inconclusive = response in the unintended direction; inactive = score below 0.9.
# Molecular target: human Peroxisome Proliferator-activated Receptor delta (PPARd), PPARD (gene 5467) (UniProt Q03181)
# Assay: ATG_PPARd_TRANS: Attagene TRANS-FACTORIAL HepG2 Assay for human Peroxisome Proliferator-activated Receptor delta (PPARd) (AID 2283002)
# How it was run: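 Multiplexed trans-activation format: HepG2 liver cells expressing exogenous NR-Gal4 chimeras and GAL4-UAS reporters were exposed for 24 h. Reporter mRNA was detected by RT-PCR with capillary electrophoresis fluorescence; activity fitted as gain of signal relative to DMSO.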
# human Peroxisome Proliferator-activated Receptor delta (PPARd), PPARD (gene 5467), sequence (Q03181 whole entry, looked up): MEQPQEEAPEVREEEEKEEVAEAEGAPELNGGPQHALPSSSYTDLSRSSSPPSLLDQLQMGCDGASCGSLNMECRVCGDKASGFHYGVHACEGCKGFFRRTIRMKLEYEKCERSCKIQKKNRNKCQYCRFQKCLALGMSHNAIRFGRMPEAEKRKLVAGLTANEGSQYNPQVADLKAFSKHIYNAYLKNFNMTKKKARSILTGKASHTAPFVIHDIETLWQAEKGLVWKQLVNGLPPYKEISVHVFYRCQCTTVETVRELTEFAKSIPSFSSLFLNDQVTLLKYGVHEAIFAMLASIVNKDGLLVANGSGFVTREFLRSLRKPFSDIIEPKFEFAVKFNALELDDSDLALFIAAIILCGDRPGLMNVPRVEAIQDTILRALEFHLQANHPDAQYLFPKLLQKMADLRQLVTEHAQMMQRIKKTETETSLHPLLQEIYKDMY
SMILES,outcome,AC50
C=C1C2CCC(C2)C1(C)C (stereo not drawn),inactive,–
[Cl][Nd]([Cl])[Cl],inactive,–
CCCCCCCCO[C@@H]1O[C@H](CO)[C@@H](O)[C@H](O)[C@H]1O,inactive,–
CC(C)=CCC[C@H](C)CCO,inactive,–
COc1cc(C)ccc1C(C)C,inactive,–
CCCCCCCCCCCSCC(=O)O,–,7.11 µM (active)
C[C@]12CCC(=O)C=C1CC[C@@H]1[C@@H]2C(=O)C[C@@]2(C)[C@H]1CC[C@]2(O)C(=O)CO,inactive,–
CCC(C)C=O (stereo not drawn),inactive,–
O=C(O)CC(C(=O)O)C(CC(=O)O)C(=O)O (stereo not drawn),inactive,–
C=CCCCCCCCCC(=O)OCCCC,inactive,–
Cc1cccc(N(C)C(=S)Oc2ccc3ccccc3c2)c1,inactive,–
CCOC(F)(F)C(F)(F)C(F)(F)C(F)(F)F,inactive,–
O=S(=O)(Oc1ccc(Cl)cc1Cl)c1ccccc1,inactive,–
CCN(CCO)c1cccc(C)c1,inactive,–
CC=CC(F)(F)C(F)(F)C(F)(F)F,inactive,–
CCC(Cc1ccccc1)(C(=O)c1ccc(N2CCOCC2)cc1)N(C)C (stereo not drawn),inactive,–

# Molecular target: Peroxisome proliferator-activated receptor gamma (Homo sapiens) (UniProt P37231)
# Sequence (P37231 whole entry, looked up): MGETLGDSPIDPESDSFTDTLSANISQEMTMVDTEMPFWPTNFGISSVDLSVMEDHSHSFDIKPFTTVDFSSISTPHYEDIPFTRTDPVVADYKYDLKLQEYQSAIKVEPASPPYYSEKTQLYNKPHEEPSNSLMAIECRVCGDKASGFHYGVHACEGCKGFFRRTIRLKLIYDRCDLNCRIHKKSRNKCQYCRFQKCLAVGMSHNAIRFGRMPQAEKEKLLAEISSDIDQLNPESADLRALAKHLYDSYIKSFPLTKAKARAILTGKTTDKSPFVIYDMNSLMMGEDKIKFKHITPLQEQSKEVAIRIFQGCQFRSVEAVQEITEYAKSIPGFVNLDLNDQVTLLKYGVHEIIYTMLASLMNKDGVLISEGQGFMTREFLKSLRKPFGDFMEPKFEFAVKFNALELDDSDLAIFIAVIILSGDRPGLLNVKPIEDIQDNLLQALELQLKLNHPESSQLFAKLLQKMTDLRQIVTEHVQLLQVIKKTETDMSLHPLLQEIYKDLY
# Assay: ATG_PPARg_TRANS: Attagene TRANS-FACTORIAL HepG2 Assay for human Peroxisome Proliferator-activated Receptor-gamma (PPARg) (AID 2283007)
# How it was run: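 Transient transfection of HepG2 with GAL4-UAS-driven reporter units; chemical dosing 24 h; total RNA → oligo(dT) RT → PCR with reporter primers → 6-FAM primer extension → HpaI digest 2 h 37 C → capillary electrophoresis. Positive direction vs DMSO.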
SMILES,AC50,outcome
Oc1ccc(Cl)cc1Cc1cc(Cl)ccc1O,4.51 µM (active),–
CCOC(=O)CC,–,inactive
CCCCCC/C=C\CCCCCCCC(=O)O,–,inactive
O=C1Nc2ccccc2C1(c1ccc(O)cc1)c1ccc(O)cc1,–,inactive
C=CC(C)(CCC=C(C)C)OC(=O)CC(C)C (stereo not drawn),58.2 µM (active),–
CC(=O)C=CC1C(C)=CCC(C)C1(C)C (stereo not drawn),–,inactive
CCC(=O)Oc1ccc(/C(CC)=C(\CC)c2ccc(OC(=O)CC)cc2)cc1,18.5 µM (active),–
CCCCCCC(O)CO (stereo not drawn),–,inactive
Cc1ccc(N)c([N+](=O)[O-])c1,–,inactive
CCCCCCCC/C=C\CCCCCCCC(=O)OCCO,4.78 µM (active),–
CCCCCCCC/C=C\CCCCCCCC(=O)O,18.8 µM (active),–
CC/C=C\C/C=C\C/C=C\CCCCCCCC(=O)O,14.6 µM (active),–
CN(C)c1ccc(N=Nc2ccccc2C(=O)O)cc1,27.5 µM (active),–
N#CCc1ccc(Cl)cc1Cl,–,inactive
CC(C)c1ccc2c(c1)CC[C@H]1[C@](C)(CN)CCC[C@]21C,6.02 µM (active),–
CC(=O)c1ccc[nH]1,–,inactive

SMILES,AC50,outcome
O=S1(=O)OC(c2ccc(O)cc2)(c2ccc(O)cc2)c2ccccc21,–,inactive
CC(CC=O)c1ccccc1 (stereo not drawn),56.2 µM (active),–
Cc1oncc1C(=O)Nc1ccc(C(F)(F)F)cc1,41.1 µM (active),–
C=C[C@](C)(O)CC[C@@H]1[C@@]2(C)CCCC(C)(C)[C@@H]2CC[C@@]1(C)O,–,inactive
CCCCCCCCO[C@@H]1O[C@H](CO)[C@@H](O)[C@H](O)[C@H]1O,–,inactive
CC(C)=CCC[C@H](C)CCO,–,inactive
CCCCCCCCCCCSCC(=O)O,9.6 µM (active),–
C[C@]12CCC(=O)C=C1CC[C@@H]1[C@@H]2C(=O)C[C@@]2(C)[C@H]1CC[C@]2(O)C(=O)CO,–,inactive
O=C(O)CC(C(=O)O)C(CC(=O)O)C(=O)O (stereo not drawn),–,inactive
C=CCCCCCCCCC(=O)OCCCC,67.8 µM (active),–
Cc1cccc(N(C)C(=S)Oc2ccc3ccccc3c2)c1,2.88 µM (active),–
CCOC(F)(F)C(F)(F)C(F)(F)C(F)(F)F,–,inactive
O=S(=O)(Oc1ccc(Cl)cc1Cl)c1ccccc1,29.5 µM (active),–
CCN(CCO)c1cccc(C)c1,–,inactive
CC=CC(F)(F)C(F)(F)C(F)(F)F,–,inactive
CCC(Cc1ccccc1)(C(=O)c1ccc(N2CCOCC2)cc1)N(C)C (stereo not drawn),35.1 µM (active),–

# From PubChem BioAssay (EPA / NIEHS)
